# Columns and labels:
# [1] = biological target: T1, Interleukin-1 receptor-associated kinase 4 (Homo sapiens) (UniProt Q9NWZ3); conditions: at 0.1 µM
# T1 sequence (whole entry): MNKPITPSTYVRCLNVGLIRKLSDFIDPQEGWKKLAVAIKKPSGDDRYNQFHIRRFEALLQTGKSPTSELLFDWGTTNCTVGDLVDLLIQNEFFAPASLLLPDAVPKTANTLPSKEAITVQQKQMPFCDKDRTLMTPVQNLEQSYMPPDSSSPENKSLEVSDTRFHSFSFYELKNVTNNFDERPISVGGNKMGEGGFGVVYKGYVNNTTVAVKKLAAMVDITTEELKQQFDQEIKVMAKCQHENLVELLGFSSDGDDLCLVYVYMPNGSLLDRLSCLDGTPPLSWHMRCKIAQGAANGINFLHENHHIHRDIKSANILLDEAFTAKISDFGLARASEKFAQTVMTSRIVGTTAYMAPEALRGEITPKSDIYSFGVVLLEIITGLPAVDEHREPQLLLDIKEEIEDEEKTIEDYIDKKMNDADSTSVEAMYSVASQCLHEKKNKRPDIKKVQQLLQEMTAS
# [2] = biological target: T1, Interleukin-1 receptor-associated kinase 4 (Homo sapiens); conditions: at 1 µM
# [3] = biological target: Leucine-rich repeat serine/threonine-protein kinase 2 (Homo sapiens) (UniProt Q5S007); conditions: at 0.1 µM
# Chain of Leucine-rich repeat serine/threonine-protein kinase 2 (Homo sapiens) (Q5S007 whole entry): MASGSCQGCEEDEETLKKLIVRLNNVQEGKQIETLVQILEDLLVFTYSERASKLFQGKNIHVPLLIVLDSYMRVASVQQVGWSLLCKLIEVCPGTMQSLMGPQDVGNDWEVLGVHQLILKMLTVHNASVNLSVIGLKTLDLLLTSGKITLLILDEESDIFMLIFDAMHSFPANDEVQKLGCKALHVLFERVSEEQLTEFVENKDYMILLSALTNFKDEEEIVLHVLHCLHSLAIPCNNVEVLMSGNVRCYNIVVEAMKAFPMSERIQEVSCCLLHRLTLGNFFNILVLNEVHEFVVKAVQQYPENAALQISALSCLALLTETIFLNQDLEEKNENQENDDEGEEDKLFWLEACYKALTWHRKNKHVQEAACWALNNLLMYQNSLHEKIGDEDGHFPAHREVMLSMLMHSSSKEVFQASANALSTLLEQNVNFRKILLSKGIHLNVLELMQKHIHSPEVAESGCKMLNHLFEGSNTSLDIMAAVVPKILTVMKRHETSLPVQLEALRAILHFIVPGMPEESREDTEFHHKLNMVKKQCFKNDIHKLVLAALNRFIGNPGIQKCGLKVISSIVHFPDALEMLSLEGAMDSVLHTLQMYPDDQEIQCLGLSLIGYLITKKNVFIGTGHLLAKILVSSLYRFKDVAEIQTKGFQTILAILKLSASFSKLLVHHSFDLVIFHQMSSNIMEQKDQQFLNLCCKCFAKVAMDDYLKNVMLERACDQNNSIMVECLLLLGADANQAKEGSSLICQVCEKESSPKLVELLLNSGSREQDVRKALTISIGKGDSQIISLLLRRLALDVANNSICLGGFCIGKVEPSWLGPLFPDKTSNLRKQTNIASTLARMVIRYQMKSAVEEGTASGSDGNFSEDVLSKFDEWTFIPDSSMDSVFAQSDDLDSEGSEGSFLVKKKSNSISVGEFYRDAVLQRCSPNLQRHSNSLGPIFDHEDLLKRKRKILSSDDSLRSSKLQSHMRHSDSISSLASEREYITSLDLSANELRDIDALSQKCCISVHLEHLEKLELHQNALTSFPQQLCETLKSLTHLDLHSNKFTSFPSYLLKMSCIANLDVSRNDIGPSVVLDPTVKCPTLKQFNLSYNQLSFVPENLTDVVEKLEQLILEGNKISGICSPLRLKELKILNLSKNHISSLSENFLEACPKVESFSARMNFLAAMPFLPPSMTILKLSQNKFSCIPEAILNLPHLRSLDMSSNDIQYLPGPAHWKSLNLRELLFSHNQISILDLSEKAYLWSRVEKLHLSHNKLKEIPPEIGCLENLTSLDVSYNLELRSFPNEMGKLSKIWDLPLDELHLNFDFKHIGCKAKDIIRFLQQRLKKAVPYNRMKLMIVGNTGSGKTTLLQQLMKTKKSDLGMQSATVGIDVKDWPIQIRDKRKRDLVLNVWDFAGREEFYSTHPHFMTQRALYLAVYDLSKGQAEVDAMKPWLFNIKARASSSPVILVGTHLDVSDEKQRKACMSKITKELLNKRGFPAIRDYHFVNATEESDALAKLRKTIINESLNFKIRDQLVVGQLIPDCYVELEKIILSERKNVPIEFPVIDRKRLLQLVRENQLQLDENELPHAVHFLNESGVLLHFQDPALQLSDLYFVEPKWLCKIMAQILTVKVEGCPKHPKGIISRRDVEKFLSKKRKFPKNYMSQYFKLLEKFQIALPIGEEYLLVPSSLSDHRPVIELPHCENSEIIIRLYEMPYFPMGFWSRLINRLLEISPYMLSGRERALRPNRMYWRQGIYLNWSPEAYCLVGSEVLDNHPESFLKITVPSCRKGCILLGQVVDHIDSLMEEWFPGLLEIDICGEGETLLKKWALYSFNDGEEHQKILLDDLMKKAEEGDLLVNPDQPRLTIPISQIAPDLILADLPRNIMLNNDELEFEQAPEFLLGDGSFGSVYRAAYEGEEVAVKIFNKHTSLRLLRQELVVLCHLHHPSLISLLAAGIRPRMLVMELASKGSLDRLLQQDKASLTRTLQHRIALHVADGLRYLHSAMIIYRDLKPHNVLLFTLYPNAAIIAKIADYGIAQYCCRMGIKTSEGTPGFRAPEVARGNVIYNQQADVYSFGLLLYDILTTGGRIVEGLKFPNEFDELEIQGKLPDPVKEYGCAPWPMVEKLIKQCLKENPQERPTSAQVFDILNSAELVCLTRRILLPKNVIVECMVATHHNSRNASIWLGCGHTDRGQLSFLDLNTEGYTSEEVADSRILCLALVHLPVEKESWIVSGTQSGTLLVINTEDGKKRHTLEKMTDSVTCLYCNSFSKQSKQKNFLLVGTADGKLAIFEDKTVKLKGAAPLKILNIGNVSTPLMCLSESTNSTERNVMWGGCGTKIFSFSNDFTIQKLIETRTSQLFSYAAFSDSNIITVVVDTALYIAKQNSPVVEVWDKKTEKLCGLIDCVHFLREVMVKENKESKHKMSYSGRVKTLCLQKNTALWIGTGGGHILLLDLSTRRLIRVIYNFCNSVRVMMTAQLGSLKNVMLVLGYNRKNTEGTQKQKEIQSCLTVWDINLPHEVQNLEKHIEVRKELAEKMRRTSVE
# [4] = biological target: Leucine-rich repeat serine/threonine-protein kinase 2 (Homo sapiens) (UniProt Q5S007); conditions: at 1 µM
# [5] = test system: Leucine-rich repeat serine/threonine-protein kinase 2 (Homo sapiens), Q5S007 [G2019S]; conditions: at 0.1 µM
# Chain of Leucine-rich repeat serine/threonine-protein kinase 2 (Homo sapiens), Q5S007 [G2019S] (Q5S007 whole entry G2019S): as the sequence (Q5S007 whole entry) above, with G2019S counted along it
# [6] = test system: Leucine-rich repeat serine/threonine-protein kinase 2 (Homo sapiens), Q5S007 [G2019S]; conditions: at 1 µM
# [7] = biological target: RAF proto-oncogene serine/threonine-protein kinase (Homo sapiens) (UniProt P04049); conditions: at 1 µM;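 note: values are the mean percent inhibition of CRAF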
# Chain of RAF proto-oncogene serine/threonine-protein kinase (Homo sapiens) (P04049 whole entry): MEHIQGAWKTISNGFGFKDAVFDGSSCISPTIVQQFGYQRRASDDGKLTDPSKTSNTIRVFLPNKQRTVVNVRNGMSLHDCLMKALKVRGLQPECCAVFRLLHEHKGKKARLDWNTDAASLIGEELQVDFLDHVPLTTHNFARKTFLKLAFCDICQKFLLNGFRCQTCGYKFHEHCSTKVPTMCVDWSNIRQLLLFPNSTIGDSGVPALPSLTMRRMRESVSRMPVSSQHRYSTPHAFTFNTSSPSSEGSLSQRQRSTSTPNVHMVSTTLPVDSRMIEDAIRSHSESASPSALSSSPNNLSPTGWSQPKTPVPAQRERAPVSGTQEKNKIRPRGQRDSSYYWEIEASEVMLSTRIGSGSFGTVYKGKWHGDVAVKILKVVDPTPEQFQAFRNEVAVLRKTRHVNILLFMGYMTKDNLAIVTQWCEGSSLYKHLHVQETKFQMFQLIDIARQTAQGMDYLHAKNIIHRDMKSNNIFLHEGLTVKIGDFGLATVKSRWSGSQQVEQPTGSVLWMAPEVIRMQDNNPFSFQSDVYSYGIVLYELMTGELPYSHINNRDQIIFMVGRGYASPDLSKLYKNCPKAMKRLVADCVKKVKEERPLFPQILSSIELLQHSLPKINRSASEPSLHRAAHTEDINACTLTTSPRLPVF
smiles,measurement,setting,value
COc1cccc(-c2c[nH]c3c(N/N=C/c4ccncc4)ncnc23)c1,inhibition,[1],-2.59%
same,inhibition,[2],5.06%
same,inhibition,[3],4.34%
same,inhibition,[4],14%
same,inhibition,[5],5.22%
same,inhibition,[6],25.9%
CNC(=O)c1cc(-c2ccc(F)cc2)cc(-c2ccc(S(=O)(=O)N3CCCC3)cc2)c1N,inhibition,[7],-2.71%
same,inhibition,[1],0.68%
same,inhibition,[2],1.45%
same,inhibition,[3],1.42%
same,inhibition,[4],2.9%
same,inhibition,[5],4.27%
same,inhibition,[6],5.64%
COc1cc(/C=N/Nc2ncnc3[nH]ncc23)ccc1O,inhibition,[7],6.28%
same,inhibition,[1],-2.65%
same,inhibition,[2],4.43%
same,inhibition,[3],5.72%
same,inhibition,[4],17.5%
same,inhibition,[5],10%
same,inhibition,[6],45.2%
COc1cc(Nc2nccc(Nc3ccc4c(C)n[nH]c4c3)n2)cc(OC)c1OC,inhibition,[7],-9.69%
same,inhibition,[1],-1.6%
same,inhibition,[2],6.36%
same,inhibition,[3],9.84%
same,inhibition,[4],17.6%
same,inhibition,[5],10.8%
same,inhibition,[6],43.7%
CCOc1ccc2c(-c3ccnc(Nc4cccc(C(F)(F)F)c4)n3)cnn2n1,inhibition,[7],-1.21%
same,inhibition,[1],0.16%
same,inhibition,[2],1.01%
same,inhibition,[3],3.4%
same,inhibition,[4],6.76%
same,inhibition,[5],4.61%
same,inhibition,[6],10.4%
FC(F)(F)c1cccc(-c2nn3ncccc3c2-c2ccnc(Nc3ccc4c(c3)OCCO4)n2)c1,inhibition,[7],-8.65%
same,inhibition,[1],6.37%
same,inhibition,[2],0.32%
same,inhibition,[3],3.16%
same,inhibition,[4],5.46%
same,inhibition,[5],2.53%
same,inhibition,[6],7.93%
c1cc(-c2cnn3nc(N4CCOCC4)ccc23)nc(NC2CC2)n1,inhibition,[1],-3.02%
same,inhibition,[2],4.62%
same,inhibition,[3],4.63%
same,inhibition,[4],16.4%
same,inhibition,[5],6.59%
same,inhibition,[6],37.2%
COc1ccc(-c2cc3c(N)ncnc3o2)cc1,inhibition,[7],-0.66%
same,inhibition,[1],-0.28%
same,inhibition,[2],0.08%
same,inhibition,[3],0.9%
same,inhibition,[4],3.63%
same,inhibition,[5],1.45%
same,inhibition,[6],2.82%
Fc1ccc(-c2cc(-c3c[nH]nc3-c3ccccn3)ccn2)cc1,inhibition,[7],-1.83%
same,inhibition,[1],2.71%
same,inhibition,[2],1.76%
same,inhibition,[3],2.24%
same,inhibition,[4],5.28%
same,inhibition,[5],3.03%
same,inhibition,[6],4.92%
Clc1ccc(-c2nn3ncccc3c2-c2ccnc(Nc3ccccc3)n2)cc1,inhibition,[7],-3.34%
same,inhibition,[1],-3.75%
same,inhibition,[2],1.51%
same,inhibition,[3],1.23%
same,inhibition,[4],5.86%
same,inhibition,[5],3.01%
same,inhibition,[6],8.26%
O=C(Nc1n[nH]c2cc(-c3ccc(F)cc3)ccc12)C1CC1,inhibition,[7],-2.56%
same,inhibition,[1],2.26%
same,inhibition,[2],1.45%
same,inhibition,[3],0.78%
same,inhibition,[4],5.22%
same,inhibition,[5],3.03%
same,inhibition,[6],6.98%
Nc1ncc(-c2cccc(S(N)(=O)=O)c2)c2scc(-c3ccc(F)c(Cl)c3)c12,inhibition,[7],-4.88%
same,inhibition,[1],1.66%
same,inhibition,[2],2.08%
same,inhibition,[3],10.2%
same,inhibition,[4],45.8%
same,inhibition,[5],11.7%
same,inhibition,[6],51.2%
COc1ccc(-c2nn3ncccc3c2-c2ccnc(Nc3ccc4c(c3)OCCO4)n2)cc1,inhibition,[7],-7.5%
same,inhibition,[1],-0.42%
same,inhibition,[2],-0.94%
same,inhibition,[3],7.1%
same,inhibition,[4],11.4%
same,inhibition,[5],6.14%
same,inhibition,[6],10.2%
CCN(CC)S(=O)(=O)c1ccc(OC)c(Nc2ncc(-c3ccccc3)o2)c1,inhibition,[7],-0.65%
same,inhibition,[1],0.75%
same,inhibition,[2],0.8%
same,inhibition,[3],2.62%
same,inhibition,[4],5.16%
same,inhibition,[5],1.76%
same,inhibition,[6],9.32%
CCn1c(-c2nonc2N)nc2ccccc21,inhibition,[7],2.78%
same,inhibition,[1],-0.13%
same,inhibition,[2],1.55%
same,inhibition,[3],6.41%
same,inhibition,[4],8.23%
same,inhibition,[5],5%
same,inhibition,[6],13.7%
O=C(O[C@H]1CN[C@H](C#Cc2cc3ncnc(Nc4ccc(Cc5ccccc5)cc4)c3s2)C1)N1CCOCC1,inhibition,[7],0.23%
same,inhibition,[1],-0.04%
same,inhibition,[2],-0.2%
same,inhibition,[3],1.27%
same,inhibition,[4],2.6%
same,inhibition,[5],2.35%
same,inhibition,[6],3.96%
Cc1cccc2c1NC(=O)/C2=N\Nc1ccc(S(N)(=O)=O)cc1,inhibition,[1],-0.09%
same,inhibition,[2],1.25%
same,inhibition,[3],2.99%
same,inhibition,[4],7.1%
same,inhibition,[5],2.75%
same,inhibition,[6],10.2%
N#Cc1c(NC(=O)c2ccc(F)cc2)sc2c1CCCC2,inhibition,[1],1.78%
same,inhibition,[2],0.51%
same,inhibition,[3],0.58%
same,inhibition,[4],1.04%
same,inhibition,[5],1.92%
same,inhibition,[6],5.12%
Cc1ccc2c(-c3ccnc(Nc4ccccc4)n3)c(-c3ccc(F)cc3)nn2n1,inhibition,[1],-2.94%
same,inhibition,[2],1.87%
same,inhibition,[3],3.22%
same,inhibition,[4],7.93%
same,inhibition,[5],3.36%
same,inhibition,[6],7.63%
CCn1c(-c2nonc2N)nc2c(C#CC(C)(C)O)nc(OC[C@H](N)c3ccccc3)cc21,inhibition,[7],-1.64%
same,inhibition,[1],1.14%
same,inhibition,[2],1.37%
same,inhibition,[3],7.19%
same,inhibition,[4],29.8%
same,inhibition,[5],23.8%
same,inhibition,[6],63.2%
Cc1cccc(Nc2ncc(-c3ccccc3)o2)c1,inhibition,[7],-2.34%
same,inhibition,[1],1.25%
same,inhibition,[2],1.27%
same,inhibition,[3],1.6%
same,inhibition,[4],7.74%
same,inhibition,[5],5.32%
same,inhibition,[6],11.8%
Fc1ccc(-c2nn3ncccc3c2-c2ccnc(Nc3ccc4c(c3)OCCO4)n2)cc1,inhibition,[7],-0.33%
same,inhibition,[1],2.79%
same,inhibition,[2],2.18%
same,inhibition,[3],3.63%
same,inhibition,[4],7.64%
same,inhibition,[5],2.59%
same,inhibition,[6],6.75%
CCc1nn2ncccc2c1-c1ccnc(NC2CC2)n1,inhibition,[7],-3.3%
same,inhibition,[1],1.42%
same,inhibition,[2],1.5%
same,inhibition,[3],0.11%
same,inhibition,[4],4.02%
same,inhibition,[5],1.77%
same,inhibition,[6],4.72%
COC(=O)Nc1nc2ccc(S(=O)(=O)c3ccc(NC(=O)Nc4cc(C(F)(F)F)ccc4F)cc3)cc2[nH]1,inhibition,[7],-2.68%
same,inhibition,[1],2.19%
same,inhibition,[2],1.11%
same,inhibition,[3],4.08%
same,inhibition,[4],3.21%
same,inhibition,[5],2.36%
same,inhibition,[6],6.79%
CCNC(=O)O[C@H]1CN[C@H](C#Cc2cc3ncnc(Nc4ccc(OCc5cccc(F)c5)c(Cl)c4)c3s2)C1,inhibition,[1],-5.34%
same,inhibition,[2],6.03%
same,inhibition,[3],3.12%
same,inhibition,[4],4.18%
same,inhibition,[5],2.44%
same,inhibition,[6],6.88%
COc1cc2c(cc1Nc1nc(Nc3ccsc3C(N)=O)c3cc[nH]c3n1)N(C(=O)CN(C)C)CCC2(C)C,inhibition,[7],-0.27%
same,inhibition,[1],-1.47%
same,inhibition,[2],2.28%
same,inhibition,[3],90.7%
same,inhibition,[4],98%
same,inhibition,[5],85.4%
same,inhibition,[6],93.9%
COc1cccc(-n2ncc3c(N/N=C/c4ccc(F)cc4)ncnc32)c1,inhibition,[1],-3.94%
same,inhibition,[2],1.4%
same,inhibition,[3],1.96%
same,inhibition,[4],6.79%
same,inhibition,[5],5.09%
same,inhibition,[6],8.94%
c1ccc(COc2ccc(Nc3ncnc4ccc(-c5ccco5)cc34)cc2)cc1,inhibition,[7],6.05%
same,inhibition,[1],0.92%
same,inhibition,[2],1.06%
same,inhibition,[3],4.27%
same,inhibition,[4],3.99%
same,inhibition,[5],3.97%
same,inhibition,[6],1.89%
NS(=O)(=O)c1ccc(N/N=C2\C(=O)Nc3ccc4ncccc4c32)cc1,inhibition,[1],2.94%
same,inhibition,[2],2.77%
same,inhibition,[3],19.4%
same,inhibition,[4],22.2%
same,inhibition,[5],40.4%
same,inhibition,[6],63.2%
Cc1ccc(O)cc1Nc1ccnc2cc(-c3ccccn3)ccc12,inhibition,[1],-3.41%
same,inhibition,[2],2.33%
same,inhibition,[3],5.01%
same,inhibition,[4],11.4%
same,inhibition,[5],7.5%
same,inhibition,[6],31.1%
CC(C)(CO)CNC(=O)c1ccc2c(c1)/C(=N/Nc1ccc(S(N)(=O)=O)cc1)C(=O)N2,inhibition,[7],-3.84%
same,inhibition,[1],-1.23%
same,inhibition,[2],-0.85%
same,inhibition,[3],3.58%
same,inhibition,[4],15%
same,inhibition,[5],6.85%
same,inhibition,[6],37.8%
Nc1nc(-c2ccc(F)cc2)c(-c2ccc3ncccc3n2)s1,inhibition,[7],-6.29%
same,inhibition,[1],3.41%
same,inhibition,[2],2.12%
same,inhibition,[3],1.84%
same,inhibition,[4],6.21%
same,inhibition,[5],4.54%
same,inhibition,[6],10.2%
COc1cc(N2CCN(C(C)C)CC2)ccc1Nc1nc(Nc2ccc(F)cc2C(N)=O)c2cc[nH]c2n1,inhibition,[7],-2.24%
same,inhibition,[1],0.7%
same,inhibition,[2],1.94%
same,inhibition,[3],84.9%
same,inhibition,[4],94.8%
same,inhibition,[5],85.4%
same,inhibition,[6],62.5%
COc1ccc2c(-c3ccnc(Nc4cccc(OC(F)(F)F)c4)n3)cnn2n1,inhibition,[1],-3.64%
same,inhibition,[2],2.91%
same,inhibition,[3],5.25%
same,inhibition,[4],14.5%
same,inhibition,[5],8.08%
same,inhibition,[6],39.3%
